# Where two headings read alike, the source gives them in different places.
# Experiments:
# [1] = system: T1, CTK; details: concentration: 1 μM, replicates: in singlicate; n = 1
# T1 construct: gene MATK
# [2] = system: DAPK1; details: concentration: 1 μM, replicates: in singlicate; n = 1
# [3] = system: DAPK2; details: concentration: 1 μM, replicates: in singlicate; n = 1
# [4] = system: DAPK3; details: concentration: 1 μM, replicates: in singlicate; n = 1
# [5] = system: T2, DCAMKL1; details: concentration: 1 μM, replicates: in singlicate; n = 1
# T2 construct: gene DCLK1
# [6] = system: T3, DCAMKL2; details: concentration: 1 μM, replicates: in singlicate; n = 1
# T3 construct: gene DCLK2
# [7] = system: T4, DCAMKL3; details: concentration: 1 μM, replicates: in singlicate; n = 1
# T4 construct: gene DCLK3
# [8] = system: DDR1; details: concentration: 1 μM, replicates: in singlicate; n = 1
# [9] = system: DDR2; details: concentration: 1 μM, replicates: in singlicate; n = 1
# [10] = system: T5, DLK; details: concentration: 1 μM, replicates: in singlicate; n = 1
# T5 construct: gene MAP3K12
# [11] = system: T6, DMPK2; details: concentration: 1 μM, replicates: in singlicate; n = 1
# T6 construct: gene CDC42BPG
# [12] = system: DMPK; details: concentration: 1 μM, replicates: in singlicate; n = 1
# [13] = system: T7, DRAK1; details: concentration: 1 μM, replicates: in singlicate; n = 1
# T7 construct: gene STK17A
# [14] = system: T8, DRAK2; details: concentration: 1 μM, replicates: in singlicate; n = 1
# T8 construct: gene STK17B
# [15] = system: DYRK1A; details: concentration: 1 μM, replicates: in singlicate; n = 1
# [16] = system: DYRK1B; details: n = 1
# [17] = system: DYRK2; details: concentration: 1 μM, replicates: in singlicate; n = 1
# [18] = system: EGFR; details: concentration: 1 μM, replicates: in singlicate; n = 1
# [19] = system: EIF2AK1; details: concentration: 1 μM, replicates: in singlicate; n = 1
# [20] = system: EPHA1; details: concentration: 1 μM, replicates: in singlicate; n = 1
# [21] = concentration: 1 μM, replicates: in singlicate
# 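Also: KINOMEscan kinase panel screen.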
smiles,measurement,setting,value
COc1ccc(CSc2nnc(-c3ccc4c(c3)CCO4)o2)cc1,%Inh,[1],0%
same,%Inh,[2],0%
same,%Inh,[3],18%
same,%Inh,[4],0%
same,%Inh,[5],0%
same,%Inh,[6],0%
same,%Inh,[7],0%
same,%Inh,[8],0%
same,%Inh,[9],15%
same,%Inh,[10],0%
same,%Inh,[11],0%
same,%Inh,[12],0%
same,%Inh,[13],0%
same,%Inh,[14],3%
same,%Inh,[15],0%
same,%Inh,[16]; [21],35%
same,%Inh,[17],0%
same,%Inh,[18],0%
same,%Inh,[19],0%
same,%Inh,[20],0%
Cc1ccc(NC(=O)Nc2ccccc2)cc1-c1ccc(C(=O)Nc2ccncc2)cc1 [GSK1398471],%Inh,[1],0%
same,%Inh,[2],3%
same,%Inh,[3],3%
same,%Inh,[4],9%
same,%Inh,[5],10%
same,%Inh,[6],0%
same,%Inh,[7],24%
same,%Inh,[8],95%
same,%Inh,[9],38%
same,%Inh,[10],9%
same,%Inh,[11],9%
same,%Inh,[12],0%
same,%Inh,[13],9%
same,%Inh,[14],0%
same,%Inh,[15],9%
same,%Inh,[16]; [21],0%
same,%Inh,[17],14%
same,%Inh,[18],10%
same,%Inh,[19],0%
same,%Inh,[20],24%
COC(=O)c1cccc(NC(=O)NC2CCN(c3ccnc(Nc4ccc(OC)cc4)n3)C2)c1 (stereo not shown) [GSK1379746],%Inh,[1],0%
same,%Inh,[2],0%
same,%Inh,[3],0%
same,%Inh,[4],0%
same,%Inh,[5],8%
same,%Inh,[6],0%
same,%Inh,[7],0%
same,%Inh,[8],11%
same,%Inh,[9],46%
same,%Inh,[10],35%
same,%Inh,[11],0%
same,%Inh,[12],0%
same,%Inh,[13],4%
same,%Inh,[14],10%
same,%Inh,[15],11%
same,%Inh,[16]; [21],15%
same,%Inh,[17],9%
same,%Inh,[18],31%
same,%Inh,[19],0%
same,%Inh,[20],6%
CNc1nc(-c2ccc3c(N)n[nH]c3c2)cc(N2C[C@@H](C(=O)NC3CCCCC3)OC[C@H]2C)n1 [GSK2375584],%Inh,[1],0%
same,%Inh,[2],26%
same,%Inh,[3],34%
same,%Inh,[4],40%
same,%Inh,[5],24%
same,%Inh,[6],0%
same,%Inh,[7],31%
same,%Inh,[8],15%
same,%Inh,[9],36%
same,%Inh,[10],37%
same,%Inh,[11],11%
same,%Inh,[12],0%
same,%Inh,[13],39%
same,%Inh,[14],2%
same,%Inh,[15],7%
same,%Inh,[16]; [21],0%
same,%Inh,[17],0%
same,%Inh,[18],24%
same,%Inh,[19],0%
same,%Inh,[20],14%
COc1ccc(Nc2nccc(N3CCC(NC(=O)C(C)c4ccc(Cl)cc4)C3)n2)cc1 (stereo not shown) [GSK1379735],%Inh,[1],4%
same,%Inh,[2],0%
same,%Inh,[3],0%
same,%Inh,[4],0%
same,%Inh,[5],0%
same,%Inh,[6],6%
same,%Inh,[7],29%
same,%Inh,[8],28%
same,%Inh,[9],16%
same,%Inh,[10],13%
same,%Inh,[11],0%
same,%Inh,[12],0%
same,%Inh,[13],8%
same,%Inh,[14],0%
same,%Inh,[15],12%
same,%Inh,[16]; [21],0%
same,%Inh,[17],3%
same,%Inh,[18],14%
same,%Inh,[19],77%
same,%Inh,[20],0%
O=C(Nc1n[nH]c2nc(-c3cccs3)c(Br)cc12)C1CCCC1 [SB-743341],%Inh,[1],49%
same,%Inh,[2],0%
same,%Inh,[3],3%
same,%Inh,[4],3%
same,%Inh,[5],0%
same,%Inh,[6],7%
same,%Inh,[7],22%
same,%Inh,[8],27%
same,%Inh,[9],0%
same,%Inh,[10],0%
same,%Inh,[11],9%
same,%Inh,[12],5%
same,%Inh,[13],9%
same,%Inh,[14],7%
same,%Inh,[15],24%
same,%Inh,[16]; [21],0%
same,%Inh,[17],36%
same,%Inh,[18],1%
same,%Inh,[19],31%
same,%Inh,[20],10%
COC(=O)C(Cc1ccccc1)NC(=O)NC1CCN(c2ccnc(Nc3ccc(F)cc3)n2)C1 (stereo not shown) [GSK1379714],%Inh,[1],0%
same,%Inh,[2],25%
same,%Inh,[3],12%
same,%Inh,[4],28%
same,%Inh,[5],7%
same,%Inh,[6],0%
same,%Inh,[7],8%
same,%Inh,[8],75%
same,%Inh,[9],47%
same,%Inh,[10],48%
same,%Inh,[11],0%
same,%Inh,[12],0%
same,%Inh,[13],0%
same,%Inh,[14],0%
same,%Inh,[15],10%
same,%Inh,[16]; [21],10%
same,%Inh,[17],0%
same,%Inh,[18],31%
same,%Inh,[19],0%
same,%Inh,[20],7%
Cc1ccc(NC(=O)c2ccc(Cl)cc2)cc1-c1ccc(C(=O)Nc2ccncc2)cc1 [GSK1398467],%Inh,[1],0%
same,%Inh,[2],12%
same,%Inh,[3],0%
same,%Inh,[4],34%
same,%Inh,[5],3%
same,%Inh,[6],0%
same,%Inh,[7],0%
same,%Inh,[8],89%
same,%Inh,[9],36%
same,%Inh,[10],0%
same,%Inh,[11],0%
same,%Inh,[12],0%
same,%Inh,[13],5%
same,%Inh,[14],0%
same,%Inh,[15],4%
same,%Inh,[16]; [21],0%
same,%Inh,[17],0%
same,%Inh,[18],33%
same,%Inh,[19],0%
same,%Inh,[20],19%
CSc1ccc(-c2nc3n(c2-c2ccncc2)CCC3)cc1 [SKF-105561],%Inh,[1],21%
same,%Inh,[2],29%
same,%Inh,[3],0%
same,%Inh,[4],0%
same,%Inh,[5],3%
same,%Inh,[6],0%
same,%Inh,[7],21%
same,%Inh,[8],75%
same,%Inh,[9],60%
same,%Inh,[10],0%
same,%Inh,[11],0%
same,%Inh,[12],0%
same,%Inh,[13],1%
same,%Inh,[14],0%
same,%Inh,[15],3%
same,%Inh,[16]; [21],0%
same,%Inh,[17],0%
same,%Inh,[18],7%
same,%Inh,[19],0%
same,%Inh,[20],12%
CS(=O)(=O)Cc1ccc(Nc2nccc(-c3c(-c4cccc(NC(=O)C5CCCCC5)c4)nn4ncccc34)n2)cc1 [GSK350559],%Inh,[16]; 1 µM,0%

# Reference: publication PMC5540273 (PLoS ONE, 2017)
